# Positions count from the first letter of the chain named. The full ranking holds about 9,900 sequences; the median of “r (bound/input frequency ratio)” is about 0.7, and the highest 2% start at about 6.5. The full list was thinned out, with the highest values kept by preference.
# B1: ENSMUSG00000029028.148|Lrrc47 (ssRNA)
# RNA: GGGAGUUCUACAGUCCGACGAUCGCUUCGAUAUCCGCAUGCUAUUGAGAACAUCAUGUUGUGAGUGUAAUCUUCUUAGAGCUUGUUUCCAGGCACCGUGCUGCCGCCAUGCUCCCAGGGCAGCAUCUGCCUUCCACGGCUGUGCUUGGAACUGUAGUGCUGGUCGUUGUUGGCACAUCUGCGCCUUGGCCAAGGAAGUUAUCUAUGUCCGUGUAGUCCUUUGUAGUCAGACAGAUGCUUCGUGGACUGUGCCUCACACAUGGCCCUGCAGGCUCCAUGUCAGCGUGUCCCACUAUUCAUGUCCCUCUUGCGGUCGCACUAGUGUGGAAUUCUCGGGUGUCAAGG
# B2: ENSMUSG00000004113.103|Cacna1b (ssRNA)
# RNA: GGGAGUUCUACAGUCCGACGAUCGCUUCGAUAUCCGCAUGCUAAUCCUAAGCAGGAGGUAGCUGAGUUGAGAUGGACCCAGCAAAUCCAAAUCCUAUGUCAUGGCCUCCAGCAUCCAGGGUGGGUCCUUGGGACUUUUCUUAGGAGGGACUUUCUGAGCCUCGUGGAGAGUGUGGUUUGUCCAAAUGUGUGGCAUGGGAGAUAGGGUACCCCUGAAAGCAAGGAAAGGAGCCCAGCUGUGGCCUGGUAGCACCUGCCGGCACCAGUGAUCUCACGUCUCUUGUGGUCUUGGAGUCAAAUAGCACUCUUGCGGUCGCACUAGUGUGGAAUUCUCGGGUGUCAAGG
# B3: ENSMUSG00000061578.1429|Ksr2|169:173 (ssRNA)
# RNA: GGGAGUUCUACAGUCCGACGAUCGCUUCGAUAUCCGCAUGCUAAGAUCUGUCUUGCUCUCUGUCUCUCUCACUCAUUGCCAACAUGUUGCUGGGAAAGAAUAUUUGAUUUAGAUGCCAAUCAGGAAGGCAAGUAGGAUGGAUGGAUGAGUGAGUGGAUAGGUAGGUAUAUAAAUGGAUGGAUGGGUGAUGGAUGGGUAAAUGAAUGGAUAGCAUACUGAAUGAAUGGAUGAUGGAUGAAUGGAUGGGUAGGUGGGUAGAUAGGUAUAUGAAUGAAUGGAUGAAUGGAUGGGUGAAUGGAUGGACUCUUGCGGUCGCACUAGUGUGGAAUUCUCGGGUGUCAAGG
# B4: ENSMUSG00000035279.28|Ssc5d (ssRNA)
# RNA: GGGAGUUCUACAGUCCGACGAUCGCUUCGAUAUCCGCAUGCUACAUUACCACCAGUAAGGGUCAUGGCUUGUGAGCCACCUGCCUUGGUGGAGCUGGUAGGUGCUGUGAGGGAGGUGGGUGACCAGCUGCAGAGACUGACCUGGGUCCUGGAGCAGGACCGGCAGGAGCGCCAAGUCCUGGCACUGGGCCUAGCCCAGUUGGUAGAGGCUGCUCAGGGGUUGGGGCAGCUGAGUGAGACUGUAAAGAGGCUAGCAGAGGUGGCCUGGCCCCCCAGCACUCCUGUGCCCAUGACCACCACCACACUCUUGCGGUCGCACUAGUGUGGAAUUCUCGGGUGUCAAGG
# B5: ENSMUSG00000031028.488|Tub|93:99;130:136 (ssRNA)
# RNA: GGGAGUUCUACAGUCCGACGAUCGCUUCGAUAUCCGCAUGCUAAGGAGGAGCUGAGAUGUGCACCCUUUUAAAUGAACAUGGGGUGGUGAUGGUGCCUUAACAAUCUUGACACUAAGGUGAAGCAAGCAAGUAAGCACACACCCUCUGGGAAGACAGGAGUCGGAAGCCAAGCACACACGCAACAGUCUGGAAGAGAGCUUUUGGUAAUCAUACCGUCUUCAGUGACAAGGCAACAAUGCUGUAAAGUGGGUUUGUUUGGUUUUGUUUUUUCUUUCUCUUUUAUGGAAAUGGCAGGUCUAUUUCUCUUGCGGUCGCACUAGUGUGGAAUUCUCGGGUGUCAAGG
# B6: ENSMUSG00000032194.180|Kank2|82:88;185:189 (ssRNA)
# RNA: GGGAGUUCUACAGUCCGACGAUCGCUUCGAUAUCCGCAUGCUAUGGCCUCAGAGCACUCCCAGAACUAGCUUAAAGUGACAGGCUUUGCUGAAAUCCAAAGGGACAAAAGAGUAGUUUUAUGUUACACACAUUGUUUUUAAUGCCCUGGAGCUCCUGCUGGUGACAGGAGAGACAGACAGGCUGCACCUUUCUCUAACUGGGGUUCCUUUCUGGCCCCAGGAUCUCACACACGUUCGUGGGGGGAUUUUGUUGUUGUUUCUUUGUUUCUUUUCUUCAUAAAGAAGAAAAAGGAAACAACUUCUCUCUUGCGGUCGCACUAGUGUGGAAUUCUCGGGUGUCAAGG
# B7: ENSMUSG00000061578.618|Ksr2 (ssRNA)
# RNA: GGGAGUUCUACAGUCCGACGAUCGCUUCGAUAUCCGCAUGCUAGUGGCUUGCCUGGCUGGCCUGUGAUAUAGUGGACUGUCUUAGUGAUCGGACUUCAGGGAGCAACCUAUAGGAAAUGCAAAGGCUUAGAGGGGACGGACAGCUCCCUGACCCUGGAUGGCCAGGAAUGGUGCUAGCUAGGGUGUGAGCCAAGCCCUUGAGGCUACUGUGAGUUAUGAGAUGUGUCCAACCCUCAGCCCACAGACUGCAUAUGCCCCAGGACAGCUGUGAAGGUGACCCAAUACAAAAUCGUAAACUAACUUCUCUUGCGGUCGCACUAGUGUGGAAUUCUCGGGUGUCAAGG
# B8: ENSMUSG00000061578.593|Ksr2 (ssRNA)
# RNA: GGGAGUUCUACAGUCCGACGAUCGCUUCGAUAUCCGCAUGCUAUCUGGGAUAAAAAAAAAAAGUCAAAAGAAAUAAAAUAUGAUUCAGGCAAAUUCAAUGCAACUCAAAAUUUCCACCAAUCCCAUAUUGUCCCUAGCAAUGACAAAAUUAUUUGCAAGACAGACCCUGUGACCUGUAGAGGCAAAAUAUAUGGUGGCUUGCCUGGCUGGCCUGUGAUAUAGUGGACUGUCUUAGUGAUCGGACUUCAGGGAGCAACCUAUAGGAAAUGCAAAGGCUUAGAGGGGACGGACAGCUCCCUGACCCUCUUGCGGUCGCACUAGUGUGGAAUUCUCGGGUGUCAAGG
# B9: ENSMUSG00000061578.1182|Ksr2 (ssRNA)
# RNA: GGGAGUUCUACAGUCCGACGAUCGCUUCGAUAUCCGCAUGCUAUGUCCUCGGGUGUCUCUGCUGUAUAUAGGCCAGUCACAAGCCCUUCUAAAAGCCUGCUCUUGUCUGCUUUUGUUUCUCCACCAUGCCCCCUGCCACCUCUUCUGACAGUGCUCAGAUUUAUCAGCCACCUGACCCACAGACCCAUAUGGACACACUAGAAAGCCCAUCCUAGGUCUUUCCAUGGUCUCUCACACCCCUGUCCCCGUCCCCUCCACCCCCCGGCAGCAUGCUUCACUCUAUGAAUGAGCCGCUGGGAUAUUCUCUUGCGGUCGCACUAGUGUGGAAUUCUCGGGUGUCAAGG
# B10: ENSMUSG00000061578.1465|Ksr2|48:52 (ssRNA)
# RNA: GGGAGUUCUACAGUCCGACGAUCGCUUCGAUAUCCGCAUGCUAUAGGUAUAUGAAUGAAUGGAUGAAUGGAUGGGUGAAUGGAUGGAUAGCAUACUGAAUAAAUGGAUGGAUGGAUGGAUUGAUUUGUGAAUGAAUGGAUGAAUGGAUGGGUAGGUGGGUGGAUGCAUAGGCAAGUAGAUGAAUGAAUAUGUGGGUAGAAGGGUGAGUGGGUGGAUGAAUGGAUGGAUAGGUUGGUAGGUUAAUGUAUUCGUGGAUGGGUGAAUGGAUGGAUGGAUAGAUAGAUGGGAAGGUGGAUGGACAGACUCUUGCGGUCGCACUAGUGUGGAAUUCUCGGGUGUCAAGG
# B11: ENSMUSG00000061578.1468|Ksr2|30:34 (ssRNA)
# RNA: GGGAGUUCUACAGUCCGACGAUCGCUUCGAUAUCCGCAUGCUAGAUGAAUGGAUGGGUGAAUGGAUGGAUAGCAUACUGAAUAAAUGGAUGGAUGGAUGGAUUGAUUUGUGAAUGAAUGGAUGAAUGGAUGGGUAGGUGGGUGGAUGCAUAGGCAAGUAGAUGAAUGAAUAUGUGGGUAGAAGGGUGAGUGGGUGGAUGAAUGGAUGGAUAGGUUGGUAGGUUAAUGUAUUCGUGGAUGGGUGAAUGGAUGGAUGGAUAGAUAGAUGGGAAGGUGGAUGGACAGAUGGAUGGAUGGAUAGAUACUCUUGCGGUCGCACUAGUGUGGAAUUCUCGGGUGUCAAGG
# B12: ENSMUSG00000061578.1463|Ksr2|60:64 (ssRNA)
# RNA: GGGAGUUCUACAGUCCGACGAUCGCUUCGAUAUCCGCAUGCUAUAGGUGGGUAGAUAGGUAUAUGAAUGAAUGGAUGAAUGGAUGGGUGAAUGGAUGGAUAGCAUACUGAAUAAAUGGAUGGAUGGAUGGAUUGAUUUGUGAAUGAAUGGAUGAAUGGAUGGGUAGGUGGGUGGAUGCAUAGGCAAGUAGAUGAAUGAAUAUGUGGGUAGAAGGGUGAGUGGGUGGAUGAAUGGAUGGAUAGGUUGGUAGGUUAAUGUAUUCGUGGAUGGGUGAAUGGAUGGAUGGAUAGAUAGAUGGGAAGGCUCUUGCGGUCGCACUAGUGUGGAAUUCUCGGGUGUCAAGG
# B13: ENSMUSG00000061578.1472|Ksr2|6:10 (ssRNA)
# RNA: GGGAGUUCUACAGUCCGACGAUCGCUUCGAUAUCCGCAUGCUAGAUAGCAUACUGAAUAAAUGGAUGGAUGGAUGGAUUGAUUUGUGAAUGAAUGGAUGAAUGGAUGGGUAGGUGGGUGGAUGCAUAGGCAAGUAGAUGAAUGAAUAUGUGGGUAGAAGGGUGAGUGGGUGGAUGAAUGGAUGGAUAGGUUGGUAGGUUAAUGUAUUCGUGGAUGGGUGAAUGGAUGGAUGGAUAGAUAGAUGGGAAGGUGGAUGGACAGAUGGAUGGAUGGAUAGAUAGAUGGACAGGUGGUUGGUGGAUAACUCUUGCGGUCGCACUAGUGUGGAAUUCUCGGGUGUCAAGG
# B14: ENSMUSG00000061578.1466|Ksr2|42:46 (ssRNA)
# RNA: GGGAGUUCUACAGUCCGACGAUCGCUUCGAUAUCCGCAUGCUAUAUGAAUGAAUGGAUGAAUGGAUGGGUGAAUGGAUGGAUAGCAUACUGAAUAAAUGGAUGGAUGGAUGGAUUGAUUUGUGAAUGAAUGGAUGAAUGGAUGGGUAGGUGGGUGGAUGCAUAGGCAAGUAGAUGAAUGAAUAUGUGGGUAGAAGGGUGAGUGGGUGGAUGAAUGGAUGGAUAGGUUGGUAGGUUAAUGUAUUCGUGGAUGGGUGAAUGGAUGGAUGGAUAGAUAGAUGGGAAGGUGGAUGGACAGAUGGAUGCUCUUGCGGUCGCACUAGUGUGGAAUUCUCGGGUGUCAAGG
# B15: ENSMUSG00000061578.1469|Ksr2 (ssRNA)
# RNA: GGGAGUUCUACAGUCCGACGAUCGCUUCGAUAUCCGCAUGCUAUGGAUGGGUGAAUGGAUGGAUAGGUAUGUGAAUAAAUGGAUGGAUGGAUGGAUUGAUUUGUGAAUGAAUGGAUGAAUGGAUGGGUAGGUGGGUGGAUGCAUAGGCAAGUAGAUGAAUGAAUAUGUGGGUAGAAGGGUGAGUGGGUGGAUGAAUGGAUGGAUAGGUUGGUAGGUUAAUGUAUUCGUGGAUGGGUGAAUGGAUGGAUGGAUAGAUAGAUGGGAAGGUGGAUGGACAGAUGGAUGGAUGGAUAGAUAGAUGGACUCUUGCGGUCGCACUAGUGUGGAAUUCUCGGGUGUCAAGG
# B16: ENSMUSG00000061578.1469|Ksr2|24:28 (ssRNA)
# RNA: B15 RNA with G67C, U68A, A69U, U70A, G71C
# B17: ENSMUSG00000061578.1467|Ksr2|36:40 (ssRNA)
# RNA: GGGAGUUCUACAGUCCGACGAUCGCUUCGAUAUCCGCAUGCUAUGAAUGGAUGAAUGGAUGGGUGAAUGGAUGGAUAGCAUACUGAAUAAAUGGAUGGAUGGAUGGAUUGAUUUGUGAAUGAAUGGAUGAAUGGAUGGGUAGGUGGGUGGAUGCAUAGGCAAGUAGAUGAAUGAAUAUGUGGGUAGAAGGGUGAGUGGGUGGAUGAAUGGAUGGAUAGGUUGGUAGGUUAAUGUAUUCGUGGAUGGGUGAAUGGAUGGAUGGAUAGAUAGAUGGGAAGGUGGAUGGACAGAUGGAUGGAUGGACUCUUGCGGUCGCACUAGUGUGGAAUUCUCGGGUGUCAAGG
# Target: TDP-43 (Homo sapiens, UniProt Q13148 1-414)
# Assay: RNA Bind-n-Seq with designed 260-mer pool; 25 mM Tris-HCl, 150 mM KCl, 3 mM MgCl2, BSA (printed 500 mg/mL), 20 units/mL SUPERase IN; pH not stated; 500 nM RNA pool, 1 h, 4 C; TDP-43 5, 50, 500 nM; high values mean tight binding
# Details: protein: recombinant; tags: SBP (GST cleaved off with PreScission; pGEX-GST-SBP)
# Method in brief: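 Binding (R) is the ratio of each oligo's mapped-read-normalized abundance in the bound fraction to its abundance in the input. To obtain it, SBP-tagged recombinant TDP-43 (5, 50 or 500 nM) on streptavidin beads was incubated with 500 nM of an in vitro-transcribed 260-nt 3′ UTR oligo pool for 1 h at 4 °C in 25 mM Tris-HCl, 150 mM KCl, 3 mM MgCl2, BSA and SUPERase IN. The RNA retained after washing was released with biotin, then reverse transcribed, amplified by PCR and sequenced.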
# TDP-43, sequence (Q13148 whole entry): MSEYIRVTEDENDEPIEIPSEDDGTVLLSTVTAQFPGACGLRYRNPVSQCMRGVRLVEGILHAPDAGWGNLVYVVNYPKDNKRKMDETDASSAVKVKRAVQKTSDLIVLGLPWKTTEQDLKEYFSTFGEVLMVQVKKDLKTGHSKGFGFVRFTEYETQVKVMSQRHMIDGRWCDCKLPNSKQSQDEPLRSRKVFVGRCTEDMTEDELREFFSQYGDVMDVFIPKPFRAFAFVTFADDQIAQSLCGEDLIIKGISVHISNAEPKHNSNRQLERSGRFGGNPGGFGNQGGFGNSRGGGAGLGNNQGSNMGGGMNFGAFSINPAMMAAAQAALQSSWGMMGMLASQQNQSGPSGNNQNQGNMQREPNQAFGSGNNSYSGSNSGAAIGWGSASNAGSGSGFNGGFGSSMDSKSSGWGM
row,Binder,binding signal
1,B1,1.13 R (bound/input frequency ratio)
2,B2,1.15 R (bound/input frequency ratio)
3,B3,5.89 R (bound/input frequency ratio)
4,B4,0.915 R (bound/input frequency ratio)
5,B5,0.906 R (bound/input frequency ratio)
6,B6,0.125 R (bound/input frequency ratio)
7,B7,0.616 R (bound/input frequency ratio)
8,B8,0.762 R (bound/input frequency ratio)
9,B9,0.904 R (bound/input frequency ratio)
10,B10,5.93 R (bound/input frequency ratio)
11,B11,8.93 R (bound/input frequency ratio)
12,B12,4.6 R (bound/input frequency ratio)
13,B13,5.45 R (bound/input frequency ratio)
14,B14,6.95 R (bound/input frequency ratio)
15,B15,5.88 R (bound/input frequency ratio)
16,B16,12.1 R (bound/input frequency ratio)
17,B17,6.51 R (bound/input frequency ratio)
